From the supplement of paper PMC11732987, “Enantioselective OTUD7B fragment discovery through chemoproteomics screening and high-throughput optimisation” (Communications Chemistry, 2025)

Tests used:
Assay in all cases: log2 ratio of Biotin-Ahx-Ub-VS probe labelling (fragment/DMSO); higher = less target engagement (more negative = stronger competition), active = hit call of the paper (q ≤ 0.05, log2 ratio ≤ -1)
Settings in all cases: compound concentration: 200 uM; treatment time: 3 h
[1] = molecular target: USP34 (UniProt Q70CQ2)
Chain of USP34 (Q70CQ2 whole entry, the tested form may be a part): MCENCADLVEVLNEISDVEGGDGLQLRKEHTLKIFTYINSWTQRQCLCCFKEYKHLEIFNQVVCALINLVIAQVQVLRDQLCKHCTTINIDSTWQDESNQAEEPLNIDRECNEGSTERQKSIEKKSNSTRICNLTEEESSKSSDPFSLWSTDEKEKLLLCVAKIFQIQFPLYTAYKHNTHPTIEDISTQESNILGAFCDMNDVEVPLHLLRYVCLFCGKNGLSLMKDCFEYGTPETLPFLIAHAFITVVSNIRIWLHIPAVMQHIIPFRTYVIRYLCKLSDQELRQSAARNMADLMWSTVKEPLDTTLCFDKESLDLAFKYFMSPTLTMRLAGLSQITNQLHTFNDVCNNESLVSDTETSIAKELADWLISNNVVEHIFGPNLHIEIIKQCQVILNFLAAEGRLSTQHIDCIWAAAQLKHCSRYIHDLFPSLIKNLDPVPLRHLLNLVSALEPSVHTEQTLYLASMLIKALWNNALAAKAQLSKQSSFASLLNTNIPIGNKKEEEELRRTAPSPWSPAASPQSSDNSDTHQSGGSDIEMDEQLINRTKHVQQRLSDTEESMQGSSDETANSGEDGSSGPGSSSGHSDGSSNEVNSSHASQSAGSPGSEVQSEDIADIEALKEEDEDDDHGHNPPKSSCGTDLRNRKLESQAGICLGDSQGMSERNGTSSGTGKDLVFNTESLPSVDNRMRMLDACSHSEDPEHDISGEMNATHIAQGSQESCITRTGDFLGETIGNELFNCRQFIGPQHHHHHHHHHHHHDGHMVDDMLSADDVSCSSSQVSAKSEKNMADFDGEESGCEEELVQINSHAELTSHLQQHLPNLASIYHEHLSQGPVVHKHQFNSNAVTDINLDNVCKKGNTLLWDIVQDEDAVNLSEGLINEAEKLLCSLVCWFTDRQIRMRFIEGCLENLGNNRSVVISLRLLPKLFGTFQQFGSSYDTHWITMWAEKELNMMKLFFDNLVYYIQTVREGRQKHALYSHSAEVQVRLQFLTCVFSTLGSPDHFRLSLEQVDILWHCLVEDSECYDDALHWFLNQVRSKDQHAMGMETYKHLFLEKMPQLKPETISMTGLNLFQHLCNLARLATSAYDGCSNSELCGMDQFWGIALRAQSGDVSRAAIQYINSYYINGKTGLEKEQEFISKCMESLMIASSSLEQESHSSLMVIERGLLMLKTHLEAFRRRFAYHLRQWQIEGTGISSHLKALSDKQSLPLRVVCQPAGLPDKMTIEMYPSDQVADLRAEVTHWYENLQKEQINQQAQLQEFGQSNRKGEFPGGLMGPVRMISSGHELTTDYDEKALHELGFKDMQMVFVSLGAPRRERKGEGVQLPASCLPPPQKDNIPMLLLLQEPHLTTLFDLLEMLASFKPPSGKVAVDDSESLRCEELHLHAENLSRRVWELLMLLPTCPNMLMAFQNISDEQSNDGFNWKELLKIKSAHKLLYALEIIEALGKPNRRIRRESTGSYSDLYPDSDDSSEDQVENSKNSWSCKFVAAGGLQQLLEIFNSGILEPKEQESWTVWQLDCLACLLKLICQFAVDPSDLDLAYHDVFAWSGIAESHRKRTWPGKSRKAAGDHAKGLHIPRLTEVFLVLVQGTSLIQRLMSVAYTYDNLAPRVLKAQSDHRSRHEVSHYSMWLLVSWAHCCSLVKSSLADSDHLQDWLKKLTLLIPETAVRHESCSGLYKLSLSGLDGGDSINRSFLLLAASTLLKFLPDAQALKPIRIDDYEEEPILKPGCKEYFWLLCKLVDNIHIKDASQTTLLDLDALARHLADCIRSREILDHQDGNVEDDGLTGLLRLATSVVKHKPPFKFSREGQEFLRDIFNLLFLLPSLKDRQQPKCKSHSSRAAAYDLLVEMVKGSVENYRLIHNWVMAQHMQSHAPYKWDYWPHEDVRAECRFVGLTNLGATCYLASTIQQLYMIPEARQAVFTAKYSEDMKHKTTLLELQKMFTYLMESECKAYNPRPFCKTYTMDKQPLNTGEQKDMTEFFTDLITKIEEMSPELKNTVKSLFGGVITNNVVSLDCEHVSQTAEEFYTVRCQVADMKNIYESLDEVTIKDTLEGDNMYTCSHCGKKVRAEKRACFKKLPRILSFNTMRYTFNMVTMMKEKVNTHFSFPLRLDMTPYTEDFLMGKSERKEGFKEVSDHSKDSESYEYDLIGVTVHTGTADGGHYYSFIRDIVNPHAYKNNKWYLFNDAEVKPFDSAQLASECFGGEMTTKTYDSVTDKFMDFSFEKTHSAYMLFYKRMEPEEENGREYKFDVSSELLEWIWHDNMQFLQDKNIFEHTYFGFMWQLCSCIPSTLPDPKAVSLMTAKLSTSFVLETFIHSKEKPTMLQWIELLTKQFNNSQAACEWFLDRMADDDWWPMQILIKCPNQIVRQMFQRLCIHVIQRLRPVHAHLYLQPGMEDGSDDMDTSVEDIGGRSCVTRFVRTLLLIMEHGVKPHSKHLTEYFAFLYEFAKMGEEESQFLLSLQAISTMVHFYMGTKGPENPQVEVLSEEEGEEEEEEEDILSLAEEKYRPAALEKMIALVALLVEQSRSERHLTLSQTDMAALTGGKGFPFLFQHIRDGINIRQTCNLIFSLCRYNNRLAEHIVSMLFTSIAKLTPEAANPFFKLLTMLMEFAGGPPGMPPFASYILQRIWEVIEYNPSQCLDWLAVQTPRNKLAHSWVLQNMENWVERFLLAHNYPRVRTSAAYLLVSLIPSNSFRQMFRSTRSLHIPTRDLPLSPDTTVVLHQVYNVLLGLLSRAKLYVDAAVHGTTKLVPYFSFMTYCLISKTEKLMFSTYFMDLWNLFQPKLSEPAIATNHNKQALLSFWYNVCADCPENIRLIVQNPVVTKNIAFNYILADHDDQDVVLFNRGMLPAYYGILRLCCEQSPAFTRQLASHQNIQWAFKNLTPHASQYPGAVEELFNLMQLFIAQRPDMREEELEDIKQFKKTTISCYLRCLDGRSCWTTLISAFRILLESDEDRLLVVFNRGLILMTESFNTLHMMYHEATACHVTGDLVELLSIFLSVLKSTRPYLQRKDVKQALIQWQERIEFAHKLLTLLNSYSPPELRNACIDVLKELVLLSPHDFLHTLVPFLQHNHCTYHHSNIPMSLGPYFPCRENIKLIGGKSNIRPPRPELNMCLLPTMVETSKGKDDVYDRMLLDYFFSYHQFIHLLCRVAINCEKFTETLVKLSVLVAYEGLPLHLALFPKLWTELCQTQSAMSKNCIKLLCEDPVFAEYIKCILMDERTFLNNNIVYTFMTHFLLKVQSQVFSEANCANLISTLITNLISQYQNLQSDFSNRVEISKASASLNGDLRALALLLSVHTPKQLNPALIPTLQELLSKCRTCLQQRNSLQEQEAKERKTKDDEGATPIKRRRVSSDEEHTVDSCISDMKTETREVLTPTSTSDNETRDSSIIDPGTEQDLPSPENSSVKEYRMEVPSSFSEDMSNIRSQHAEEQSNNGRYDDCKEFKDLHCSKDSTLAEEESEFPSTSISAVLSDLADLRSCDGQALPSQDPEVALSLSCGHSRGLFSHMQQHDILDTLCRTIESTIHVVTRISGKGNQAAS
Procedure, shortened: (§1)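 HEK293T lysate in Tris/CHAPS/IGEPAL buffer with protease inhibitors (495 µg per sample) was given fragment at 200 µM or vehicle for 3 h, in triplicate. It then received Biotin-Ahx-Ub-VS at 0.5 µM final for 1 h. Labelled DUBs were NeutrAvidin-enriched, digested with LysC and trypsin, and run by diaPASEF LC-MS/MS. Values are average log2 fragment/vehicle ratios by unpaired t-test on global-median-normalised Spectronaut quantities of proteins with ≥2 unique peptides.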

[2] = molecular target: T1, USP36 (UniProt Q9P275)
T1 sequence (whole entry): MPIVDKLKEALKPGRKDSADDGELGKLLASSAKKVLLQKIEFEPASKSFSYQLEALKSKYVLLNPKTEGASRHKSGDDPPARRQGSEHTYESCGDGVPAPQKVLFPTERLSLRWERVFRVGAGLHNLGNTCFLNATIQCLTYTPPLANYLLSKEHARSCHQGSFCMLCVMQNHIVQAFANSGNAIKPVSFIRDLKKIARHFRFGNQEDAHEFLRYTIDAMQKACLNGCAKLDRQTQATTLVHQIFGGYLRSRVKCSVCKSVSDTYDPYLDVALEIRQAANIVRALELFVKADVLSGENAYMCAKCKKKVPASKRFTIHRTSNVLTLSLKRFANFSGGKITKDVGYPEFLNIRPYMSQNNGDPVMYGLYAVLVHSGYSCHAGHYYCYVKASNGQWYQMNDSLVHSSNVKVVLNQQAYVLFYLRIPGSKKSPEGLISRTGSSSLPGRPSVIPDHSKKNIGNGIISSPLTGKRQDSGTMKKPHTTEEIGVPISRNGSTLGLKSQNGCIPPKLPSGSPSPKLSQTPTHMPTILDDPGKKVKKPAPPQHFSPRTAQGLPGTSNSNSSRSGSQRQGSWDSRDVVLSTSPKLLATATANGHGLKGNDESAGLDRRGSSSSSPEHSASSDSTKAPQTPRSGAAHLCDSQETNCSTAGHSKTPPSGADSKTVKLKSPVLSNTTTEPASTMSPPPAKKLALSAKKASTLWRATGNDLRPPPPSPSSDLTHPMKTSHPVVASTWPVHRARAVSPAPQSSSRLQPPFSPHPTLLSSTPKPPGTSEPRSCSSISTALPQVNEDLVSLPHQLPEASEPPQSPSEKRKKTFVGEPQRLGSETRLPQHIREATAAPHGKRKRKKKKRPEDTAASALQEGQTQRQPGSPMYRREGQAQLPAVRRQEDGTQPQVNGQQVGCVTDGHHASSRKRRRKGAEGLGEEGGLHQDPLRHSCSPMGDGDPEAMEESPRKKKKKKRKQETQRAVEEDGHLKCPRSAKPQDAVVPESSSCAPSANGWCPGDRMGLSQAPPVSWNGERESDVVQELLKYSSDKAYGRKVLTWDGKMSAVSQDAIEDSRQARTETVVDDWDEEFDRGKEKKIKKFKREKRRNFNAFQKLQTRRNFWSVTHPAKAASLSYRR
Procedure, shortened: as §1

[3] = molecular target: T2, USP38 (UniProt Q8NB14)
T2 sequence (whole entry): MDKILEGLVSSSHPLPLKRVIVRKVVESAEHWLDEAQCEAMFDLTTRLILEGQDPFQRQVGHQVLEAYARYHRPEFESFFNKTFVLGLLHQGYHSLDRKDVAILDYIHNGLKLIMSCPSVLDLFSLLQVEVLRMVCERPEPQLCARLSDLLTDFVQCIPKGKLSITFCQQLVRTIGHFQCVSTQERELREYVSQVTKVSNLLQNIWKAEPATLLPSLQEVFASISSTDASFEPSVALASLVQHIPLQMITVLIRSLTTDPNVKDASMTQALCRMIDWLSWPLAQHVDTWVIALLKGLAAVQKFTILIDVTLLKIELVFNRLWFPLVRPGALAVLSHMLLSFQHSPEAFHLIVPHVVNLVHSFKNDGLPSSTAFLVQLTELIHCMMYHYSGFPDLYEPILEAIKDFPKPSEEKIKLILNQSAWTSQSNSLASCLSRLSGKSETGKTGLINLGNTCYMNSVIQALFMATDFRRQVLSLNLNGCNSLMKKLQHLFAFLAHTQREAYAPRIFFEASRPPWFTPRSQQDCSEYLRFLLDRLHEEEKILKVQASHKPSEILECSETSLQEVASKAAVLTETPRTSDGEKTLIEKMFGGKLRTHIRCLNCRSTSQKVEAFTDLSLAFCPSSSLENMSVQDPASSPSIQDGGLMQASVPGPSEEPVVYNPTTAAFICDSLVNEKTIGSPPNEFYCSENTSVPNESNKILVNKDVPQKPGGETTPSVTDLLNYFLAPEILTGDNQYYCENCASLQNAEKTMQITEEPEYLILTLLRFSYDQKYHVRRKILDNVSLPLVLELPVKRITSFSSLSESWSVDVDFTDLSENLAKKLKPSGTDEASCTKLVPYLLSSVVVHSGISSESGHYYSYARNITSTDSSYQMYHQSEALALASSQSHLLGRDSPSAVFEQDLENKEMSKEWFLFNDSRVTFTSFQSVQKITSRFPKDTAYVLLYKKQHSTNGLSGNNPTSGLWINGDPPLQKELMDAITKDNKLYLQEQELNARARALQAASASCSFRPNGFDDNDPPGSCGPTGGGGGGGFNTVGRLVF
Procedure, shortened: as §1

[4] = molecular target: T3, USP39 (UniProt Q53GS9)
T3 sequence (whole entry): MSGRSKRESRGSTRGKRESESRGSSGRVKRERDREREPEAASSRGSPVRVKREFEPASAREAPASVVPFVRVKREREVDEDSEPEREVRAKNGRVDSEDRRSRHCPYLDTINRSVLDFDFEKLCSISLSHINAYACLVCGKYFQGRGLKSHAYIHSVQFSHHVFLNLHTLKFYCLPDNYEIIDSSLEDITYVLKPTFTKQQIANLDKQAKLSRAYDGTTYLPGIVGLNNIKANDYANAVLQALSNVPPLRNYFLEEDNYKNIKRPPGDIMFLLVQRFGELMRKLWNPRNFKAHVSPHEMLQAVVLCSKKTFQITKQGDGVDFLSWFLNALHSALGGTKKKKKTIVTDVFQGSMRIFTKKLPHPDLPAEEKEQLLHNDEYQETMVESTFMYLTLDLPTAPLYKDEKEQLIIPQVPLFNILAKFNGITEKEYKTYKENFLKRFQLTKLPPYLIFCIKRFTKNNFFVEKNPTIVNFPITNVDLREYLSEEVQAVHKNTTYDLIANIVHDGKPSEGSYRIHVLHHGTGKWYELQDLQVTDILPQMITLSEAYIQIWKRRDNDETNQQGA
Procedure, shortened: as §1

[5] = molecular target: T4, USP4 (UniProt Q13107)
T4 sequence (whole entry): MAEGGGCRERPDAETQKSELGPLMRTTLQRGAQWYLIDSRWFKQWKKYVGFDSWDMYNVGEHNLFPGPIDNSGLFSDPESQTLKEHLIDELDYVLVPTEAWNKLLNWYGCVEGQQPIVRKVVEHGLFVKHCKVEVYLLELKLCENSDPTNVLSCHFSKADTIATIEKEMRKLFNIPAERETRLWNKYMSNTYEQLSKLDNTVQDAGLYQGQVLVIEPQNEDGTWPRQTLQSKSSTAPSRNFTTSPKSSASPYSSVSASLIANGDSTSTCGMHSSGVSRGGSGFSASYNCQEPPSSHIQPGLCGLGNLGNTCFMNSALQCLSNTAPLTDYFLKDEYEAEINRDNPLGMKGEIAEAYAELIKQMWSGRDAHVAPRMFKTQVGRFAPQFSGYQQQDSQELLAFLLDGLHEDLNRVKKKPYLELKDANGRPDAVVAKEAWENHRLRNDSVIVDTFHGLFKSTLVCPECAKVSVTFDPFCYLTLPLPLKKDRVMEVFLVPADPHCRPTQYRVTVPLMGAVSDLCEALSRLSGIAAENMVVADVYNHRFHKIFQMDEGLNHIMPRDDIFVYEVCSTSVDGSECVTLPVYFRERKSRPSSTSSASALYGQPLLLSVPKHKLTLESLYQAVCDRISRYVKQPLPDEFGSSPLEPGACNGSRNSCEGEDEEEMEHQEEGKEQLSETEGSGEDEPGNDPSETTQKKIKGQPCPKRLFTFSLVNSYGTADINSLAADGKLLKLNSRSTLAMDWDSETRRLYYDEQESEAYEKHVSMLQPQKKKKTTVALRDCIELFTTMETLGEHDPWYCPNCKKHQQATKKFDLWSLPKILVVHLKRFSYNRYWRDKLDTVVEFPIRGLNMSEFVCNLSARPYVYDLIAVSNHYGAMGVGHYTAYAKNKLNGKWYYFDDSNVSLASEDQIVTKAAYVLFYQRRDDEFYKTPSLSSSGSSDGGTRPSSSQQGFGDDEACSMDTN
Procedure, shortened: as §1

Measured: log2 ratio of Biotin-Ahx-Ub-VS probe labelling

Cc1cccc(N(CCC#N)C(=O)CCl)c1C
inactive: [1] -0.119 | [2] -0.0707 | [3] -0.0489 | [4] -0.305 | [5] 0.163
